The list is not random: actives were taken first. Their share in the collection is about 1.4%.
LANA-H2A inh: blocks KSHV LANA binding to histone H2A/H2B; actives 0.6% (n = 320,000); cell-free LANA-H2A/H2B peptide, fluorescence polarization; inhibition, % (no concentration beside the values); in the data active = inhibition mostly above about 10%, no sharp cut-off; inactive = mostly below about 6.7%
A3A deaminase: inhibitors of human APOBEC3A DNA deaminase. actives 0.41% (n = 330,000). P31941. recombinant A3A, FAM/TAMRA ssDNA deamination fluorescence. AID 493011. inhibition, % at 20 µM;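 active = at least 40% inhibition at 20 µM here, with at most 30% in a related deaminase screen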
A3G deaminase: APOBEC3G (human) deaminase inhibition. Q9HC16. recombinant A3G, ssDNA deamination FAM/TAMRA fluorescence. inhibition, % at 20 µM. actives 0.28% (n = 330,000). AID 493012;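 active = inhibition of at least 40% at 20 µM, with no more than 30% in the related APOBEC3A deaminase screen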
HDAC3 inh: blocks human histone deacetylase 3. recombinant HDAC3, fluorogenic peptide/trypsin coupled, fluorescence. actives 0.15% (n = 320,000). AID 2718. inhibition, % at 8.3 µM. O15379; in the data active = inhibition above about 26%, passing the limit was not always enough
Target sequence (O15379 whole entry, looked up): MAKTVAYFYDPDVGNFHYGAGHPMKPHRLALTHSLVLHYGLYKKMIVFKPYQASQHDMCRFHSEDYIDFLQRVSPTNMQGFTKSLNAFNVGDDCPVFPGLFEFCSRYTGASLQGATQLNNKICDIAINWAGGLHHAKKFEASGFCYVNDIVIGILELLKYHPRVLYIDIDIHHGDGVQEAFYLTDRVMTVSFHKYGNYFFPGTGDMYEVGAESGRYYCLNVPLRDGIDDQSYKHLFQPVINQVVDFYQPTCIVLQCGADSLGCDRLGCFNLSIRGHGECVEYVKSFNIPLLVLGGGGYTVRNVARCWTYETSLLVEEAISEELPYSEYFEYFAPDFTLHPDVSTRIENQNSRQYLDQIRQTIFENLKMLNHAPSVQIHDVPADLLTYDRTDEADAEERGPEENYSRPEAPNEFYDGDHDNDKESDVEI
Each line names hits and unclear results; the compound was inactive in the other large screens; ! = not confirmed by another sample.

COc1ccc(Br)cc1C1CC(=O)N2CN(Cc3ccccc3)CSC2=C1C#N (stereo not given)	HDAC3 inh 32
COc1cccc(CN(C)C(=O)CCN(c2ccccc2)S(=O)(=O)c2ccc(C)cc2)c1OC	none
CCn1nnnc1SCC(=O)NCc1cccs1	none
CN(C)S(=O)(=O)c1ccc(Cl)c(NC(=O)COC(=O)[C@@H]2CCCN2C(=O)c2cccs2)c1	none
CN(Cc1nc(Cc2cccc(C(F)(F)F)c2)no1)C1CC(C)(C)NC(C)(C)C1	none
COc1ccc(N(CC(=O)Nc2cc(Cl)ccc2C)S(=O)(=O)c2c(C)noc2C)cc1	LANA-H2A inh 51.4
Cc1ccc(Nc2nnc(SCC(=O)c3c(N)n(C4CC4)c(=O)[nH]c3=O)s2)cc1C	LANA-H2A inh active
C[C@]12CC[C@@H]3c4ccc(O)cc4CC[C@H]3[C@@H]1CCC2=O	LANA-H2A inh 40.2!
Cc1ccccc1-n1c(O)c(/C=N/N2CCCCC2c2cccnc2)c(=O)[nH]c1=O (stereo not given)	none
CN(C)CCOC(c1ccccc1)c1ccccc1 (tested in a mixture with another compound)	LANA-H2A inh 12.6
Cc1cccc(NC(=O)CN(C)C(=O)/C=C/c2ccccc2)c1C	none (no result: LANA-H2A inh, HDAC3 inh)
O=C(N=c1ccn(-c2nc3ccccc3nc2NS(=O)(=O)c2ccc(Cl)cc2)cc1)c1ccccc1Cl	LANA-H2A inh 15
Cc1ccc(-c2c(C)cc3oc(=O)cc(-c4ccccc4)c3c2C)cc1	none (no result: LANA-H2A inh, HDAC3 inh)
Cn1c(SCC(=O)N2CCOCC2)nnc1-c1ccncc1	none
COCCSc1nnc(NC(=O)C(C)(C)C)s1	LANA-H2A inh 43
CCOC(=O)C(C)On1c(-c2cccc(Cl)c2)nc2ccc([N+](=O)[O-])cc21 (stereo not given)	LANA-H2A inh 50.9
O=C(CN(Cc1ccccc1)C(=O)c1ccco1)NCc1ccc(F)cc1	none
Cc1cccc(-n2nnnc2SCC(=O)NCC2(N3CCOCC3)CCCCC2)c1C	LANA-H2A inh active
CCCCCCC(=O)N(O)C1CC(=O)N(c2ccc(Br)cc2)C1=O (stereo not given)	HDAC3 inh 80.0
COc1ccc(N2CCN(CCNC(=O)CCCn3c(=O)[nH]c4cc(Cl)ccc4c3=O)CC2)cc1	LANA-H2A inh 19.5
COC(=O)c1ccc(CNC(=O)c2ccc(S(=O)(=O)N(C)c3ccccc3OC)cc2)cc1	none
CC1CN(S(=O)(=O)c2cccc(C(F)(F)F)c2)CC(C)O1 (stereo not given)	none
COC(=O)c1ccc(NC(=O)COc2ccc([N+](=O)[O-])cc2)cc1	LANA-H2A inh 19.8
Cc1ccccc1C(=O)Nc1sc2c(c1C(=O)O)CCC2	LANA-H2A inh 17
COc1ccc(Cl)cc1C(=O)N1CCN(Cc2ccc3c(c2)OCO3)CC1	LANA-H2A inh 14.3
CCCn1c(C(C)Nc2nc(-c3cc(Cl)c(N)c(Cl)c3)cs2)nc2cc(Cl)c(N3CCCCC3)cc21 (stereo not given)	none
Clc1ccc(Cl)c(-c2nn3c(Cn4cnc5ccccc54)nnc3s2)c1	none
COc1cc(OC)c(OC)cc1/C=N/n1c(-c2n[nH]c3c2CCC3)n[nH]c1=S	none
CCCCN(Cc1ccccc1)C(=O)CCN1C(=O)C2C3C=CC(C3)C2C1=O (stereo not given)	none
O=C(CN1CCN(C(=O)c2cncn2-c2ccccc2)CC1)Nc1ccccc1Cl	none
COc1cc(/C=N/Nc2nc(N3CCCC3)nc(N3CCCC3)n2)ccc1O	HDAC3 inh 38
COC(=O)c1cc(S(=O)(=O)NCc2cccs2)c[nH]1	none
Cc1ccc2c(c1)c1c(n2CC(O)Cn2c(C)nc3ccccc32)/C(=N\O)CCC1 (stereo not given)	HDAC3 inh 28.1
CC(C)CCC(CCNCc1ccccn1)c1ccc(Cl)cc1 (stereo not given)	none
CC(OC(=O)c1ccc(S(=O)(=O)NCc2ccco2)cc1)C(=O)Nc1ccccc1 (stereo not given)	LANA-H2A inh 14.0
CCOc1ccc(-c2nc(N)ncc2Oc2cccc(OC)c2)c(O)c1	HDAC3 inh 27.1
CC1=C(C(N)=O)C(c2ccc(Br)cc2)n2nc(CCCO)nc2N1 (stereo not given)	LANA-H2A inh 16
C=CCC[C@@H](Cc1ccc(F)cc1)C(=O)OC[C@@H]1CCCN1C(=O)[C@@H](CC=C)CC(=O)N(CCO)Cc1ccccc1	HDAC3 inh 28.2
Cc1nc(SCc2nc3cc(Cl)c(F)cc3[nH]2)c2oc3ccccc3c2n1	none
O=C(CNC(=O)C1CCCCC1)OCn1nnc2ccccc2c1=O	LANA-H2A inh 15.3
